Tau fibril ThT = inhibitors of human tau fibril formation, thioflavin T binding. 2.1% of 270,000 active. recombinant tau K18 P301L, heparin-induced fibrillization, ThT fluorescence. Potency, µM (top dose mostly 57.4 µM), without a hit: at the highest dose activity, negative = inhibition, hits mostly inhibitors. P10636; also: potency is read from the fitted curve at half-maximal effect; nearly all actives have a fitted effect of over 55% in size
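Using a mix of unlabeled (15 uM) and Alexa 594-labeled (0.24 uM) tau K18 P301L, heparin-triggered fibrillization over 6 hr at 37 C was scored by ThT fluorescence.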
Coupling enz = inhibits coupling enzyme system, counter-screen for aldolase hits. coupling enzyme system counterscreen, AmpLite Red fluorescence. activity change, negative = inhibition, % at 58.2 µM, hits read low. 0.67% of 290,000 active. AID 2472; in the data active = activity change below about -30%
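Fluorescence at 525 nm excitation and 598 nm emission measured inhibition of the coupled detection system without aldolase. Compounds (at 57.5 uM final) were preincubated 10 min at room temperature with coupling enzyme reagent before a 20 min substrate/AmpLite Red step.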
Tau FP inhib = tau fibrillization inhibition (FP); AID 1468; K18 P301L tau heparin fibrillization, Alexa594 FP, 6 h; P10636; 0.39% of 280,000 active; Potency, µM (doses to about 57.7 µM), for the others: at the highest dose activity, negative = inhibition, usual class: inhibitors; also: potency is read from the fitted curve at half-maximal effect; nearly all actives have a fitted effect of over 55% in size
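FP of Alexa 594-tau after heparin (20 uM) induction. Substrate: human K18 P301L, 15 uM unlabeled, 0.24 uM labeled. Buffer 100 mM sodium acetate pH 7. 6 hr, 37 C.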
Tau fluor cs = counter-screen for tau fibril formation inhibitors. tau K18 P301L Alexa594 fluorescence, heparin fibrillization. Potency, µM (doses to about 57.7 µM), for the others: at the highest dose activity change, negative = decrease. 0.93% of 280,000 active. AID 1463; also: potency is read from the fitted curve at half-maximal effect; nearly all actives have a fitted effect of over 55% in size
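Human tau K18 P301L (15 uM unlabeled, 0.24 uM Alexa 594-labeled) in 100 mM sodium acetate pH 7 with 20 uM heparin, 6 hr at 37 C. ThT 30 uM added, 1 hr ambient; Alexa 594 FP and total fluorescence read at 555/632 nm.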
USP1-UAF1 inh = USP1/UAF1 (human) deubiquitinase inhibition. O94782. recombinant USP1/UAF1, Ub-Rhodamine cleavage fluorescence. Potency, µM (series often up to 57.1 µM), without a hit: at the highest dose activity change, negative = inhibition, hits mostly inhibitors. 0.23% of 390,000 active. AID 743255; also: potency is read from the fitted curve at half-maximal effect; nearly all actives have a fitted effect of over 60% in size
Target sequence (O94782 whole entry, looked up): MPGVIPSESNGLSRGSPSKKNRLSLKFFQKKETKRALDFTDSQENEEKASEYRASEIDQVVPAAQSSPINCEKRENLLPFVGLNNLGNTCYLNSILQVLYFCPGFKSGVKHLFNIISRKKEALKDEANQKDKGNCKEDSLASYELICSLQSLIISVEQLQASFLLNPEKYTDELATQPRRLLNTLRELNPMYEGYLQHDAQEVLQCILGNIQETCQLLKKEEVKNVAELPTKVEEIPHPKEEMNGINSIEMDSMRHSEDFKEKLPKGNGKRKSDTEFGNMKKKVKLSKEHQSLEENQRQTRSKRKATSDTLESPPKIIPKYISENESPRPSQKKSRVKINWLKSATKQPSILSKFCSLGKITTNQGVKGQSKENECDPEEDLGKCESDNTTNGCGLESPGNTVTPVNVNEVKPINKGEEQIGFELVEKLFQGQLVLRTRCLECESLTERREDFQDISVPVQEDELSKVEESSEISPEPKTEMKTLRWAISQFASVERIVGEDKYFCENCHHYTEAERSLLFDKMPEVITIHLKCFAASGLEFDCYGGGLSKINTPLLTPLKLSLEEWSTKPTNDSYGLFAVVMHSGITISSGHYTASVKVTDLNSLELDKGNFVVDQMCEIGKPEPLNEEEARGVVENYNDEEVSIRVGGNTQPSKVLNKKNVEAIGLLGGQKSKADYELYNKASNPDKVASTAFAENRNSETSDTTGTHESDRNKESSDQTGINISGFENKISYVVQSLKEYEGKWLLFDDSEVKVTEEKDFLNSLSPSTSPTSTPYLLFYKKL
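1 nM enzyme complex + cpd, 15 min RT; start with Ub-Rho 150nM final; kinetic fluorescence ex 480/em 540, 6 reads q60 s. Buffer 50mM HEPES pH 7.8, 0.5mM EDTA, 0.1 mg/ml BSA, 1mM TCEP, 0.01% Tween-20.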
* marks the source's active call; other numbers are inactive results; ? = inconclusive; · = no result shown; [ ] = another dose, or the depositor's remark. Most compounds without a hit are left out; they make up all but 2.3% or so of the library. Unless noted, calls follow the shape of the dose curve; as a rule, active = well fitted curve in the direction sought with a large enough effect; inconclusive = small, poorly fitted or top-dose-only effect, or another doubt; inactive = no such curve, though single readings can be large; an effect the other way counts as inactive or inconclusive. % is scaled to controls: 0 for no effect and ±100 for the full control effect.

SMILES | Tau fibril ThT | Coupling enz | Tau FP inhib | Tau fluor cs | USP1-UAF1 inh
O=C(CN1CCC(NC(=O)Nc2ccc(F)cc2)CC1)Nc1ccccc1[N+](=O)[O-] | · | 0 | · | · | -20%
CSc1cccc(Nc2cc(C(=O)NCCCN(C)c3ccccc3)c3ccccc3n2)c1 | -7% | · | -7% | 2.8µM*[quencher] | -3%
O=C(/C=C/c1ccc(O)cc1)c1ccccc1O | 18µM* | 0 | 5% | ? | ·
Cc1ccc(/C=[N+](\[O-])c2ccc(N(C)C)cc2)c2nsnc12 | 6.3µM* | -41* | 32µM* | ? | ?
c1ccc2[nH]c3cc4ncnc4cc3nc2c1 | ? | -43* | -5% | -12% | ?
CC(C)(C)OC(=O)N1CCC(c2c(C(=O)NCCN3CCOCC3)cnn2-c2ccc(F)cc2F)CC1 | -3% | · | -5% | -9% | 1%
O=C(Nc1ccc(Cl)cc1)Nc1nnc(CSCc2ccccc2)s1 | -2% | 0 | ? | -15% | 0%
O=c1c2ccccc2nc(/C=C/c2ccc(Br)cc2)n1CCO | · | · | · | · | -3%
CCN(CC)c1ccc(C=C2C(=O)OC3(CCCCC3)OC2=O)cc1 | -18% | -1 | 3% | -3% | -17%
Nc1nc(N)c(N=Nc2ccc(C(=O)O)cc2)c(N)n1 | 14µM* | -1 | 4% | -10% | -13%
CCOC(=O)c1[nH]c2ccccc2c1NC(=O)c1ccccc1OCC | ? | · | 7% | 14µM*[quencher] | -16%
Cc1cccc(C2=NN(c3ccccc3)[C@H](CO)[C@H]2c2ccccc2)c1 | ? | 3 | ? | 18µM*[quencher] | -25%
CCOC(=O)c1cc2c(ccn2C)n1CC(=O)Nc1ccc(F)cc1 | 28µM* | -22 | ? | ? | -2%
O=C1NN(c2ccc(Cl)cc2)C(=O)/C1=C\c1ccc(-c2cccc(C(=O)O)c2)o1 | 7.9µM* | 7 | ? | 10µM*[quencher] | ?
O=C(NC(=S)Nc1cccc2ncccc12)c1ccco1 | -11% | 1 | 3% | -6% | -19%
COc1ccc2[nH]cc(CCNC(=O)Nc3c(C)cccc3C)c2c1 | -11% | · | 8% | -18% | -18%
COc1ccc(NC(=O)Nc2ccc(OC)cc2)cc1 | -12% | 2 | 8% | -13% | -11%
O=c1oc2ccccc2cc1-c1nc2ccccc2o1 | ? | · | 2% | -7% | -10%
CC1=C(C)C(=O)C(CCCCC#CCCCC#CCO)=C(C)C1=O | 20µM* | -59* | ? | ? | -16%
CCCCOc1ccc(C(=O)Nc2ccc(N3CCN(C(=O)C(C)C)CC3)cc2)cc1 | 2µM* | 2 | -1% | -26% | -7%
CCOC(=O)CCNC(=O)N1CCN(S(=O)(=O)c2ccc3c(ccn3C)c2)CC1 | -5% | · | -7% | -3% | -14%
CC(=O)c1ccc(NC(=O)c2ccc3c(c2)N(Cc2cccc(Cl)c2)C(=O)c2ccccc2S3(=O)=O)cc1 | -10% | · | 16µM* | ? | ?
COCCCNC(=O)c1c(NC(=O)c2nc(S(C)(=O)=O)ncc2Cl)sc2c1CCCC2 | 13µM* | · | -12% | -26% | -7%
COc1ccc2c(c1)CCc1sc(NC(=O)c3ccco3)nc1-2 | 13µM* | -23 | -6% | 14µM*[quencher] | -23%
CCc1cccc(CC)c1-n1nnc2c(sc3nc(C)cc(C)c32)c1=O | -3% | · | -2% | 0% | 3%
SMILES | Tau fibril ThT | Coupling enz | Tau FP inhib | Tau fluor cs | USP1-UAF1 inh
COc1ccc(NC(=O)CNc2cccc(C#N)c2)cc1Cl | -13% | -3 | -7% | ? | -14%
O=C(/C=C/c1ccc(I)cc1)c1ccc(B(O)O)cc1 | · | 0 | · | · | ·
CCCn1c(C)nc2c(NCc3ccccc3)nc(C)nc21 | -4% | 0 | 0% | -6% | ·
Nc1nc(=S)c2ncn([C@@H]3O[C@H](CO)[C@@H](O)[C@H]3O)c2[nH]1 | · | · | · | · | -18%
O=C(N/N=C/c1ccc(N2CCOCC2)cc1)c1ccccn1 | 14µM* | -1 | -3% | -17% | -20%
COc1cc2c(cc1NC(=O)Nc1ccccc1)oc1ccccc12 | 2% | -5 | -8% | 7.1µM*[quencher] | -2%
COc1ccc(OC)c(NC(=O)c2cnc(Nc3ccc(C)c(Cl)c3)c3ccccc23)c1 | 2% | · | ? | ? | -18%
O=C(CCCN1C(=O)/C(=C\c2cccs2)SC1=S)Nc1cccc(C(=O)O)c1 | ? | 10 | 11% | -20% | -12%
O=C(NCCSc1c(-c2ccccc2)[nH]c2ccccc12)c1cc2ccccc2oc1=O | ? | -2 | -12% | 7.1µM*[quencher] | -14%
O=C(CSc1ncc(-c2ccccc2)[nH]1)Nc1cccc(C(F)(F)F)c1 | -16% | · | ? | 16µM*[quencher] | -11%
CC1(C)N([O-])c2cc([N+](=O)[O-])ccc2[N+]1=O | 2µM* | -63* | 8.9µM* | ? | 25µM*
COC(=O)COc1ccc(C2C(C(=O)OC)=C(C)NC3=C2C(=O)c2ccccc23)cc1OC (centres undefined) | 14µM* | · | 6% | 14µM*[quencher] | -28%
COc1ccc2c(/C=N/NS(=O)(=O)c3ccc(C)cc3)c[nH]c2c1 | ? | 4 | 13% | 13µM*[quencher] | -17%
Cc1ccc2nc(N/N=C\c3ccc([N+](=O)[O-])o3)nc(-c3ccccc3)c2c1 | 3.2µM* | 5 | 13% | 10µM*[quencher] | -32%
O=c1ccc2c(-c3ccccc3)c3ccc(O)cc3oc-2c1 | · | -13 | · | · | 3.5µM*
CC12CCC=CC1C(c1cccc([N+](=O)[O-])c1)N(Cc1ccccc1)C2=O (centres undefined) | · | 5 | · | · | ·
C=C(C)CN(CC)c1nc(N)c(C#N)c(CC#N)c1C#N | -19% | -19 | 2% | -11% | -18%
Oc1ccccc1Nc1nc(-c2ccccc2)c2cc(Cl)ccc2n1 | -1% | · | 8% | ? | -8%
CCN(CC)c1ccc(/C=C/C(=O)C2C(=O)C=C(C)OC2=O)cc1 (centres undefined) | 3.2µM* | 5 | ? | 6.3µM*[fluorescent] | 4.5µM*
CCN(CC)c1ccc(NC(=O)C(C)C)cc1 | 5% | -3 | 6% | 5% | 10%
COC(=O)C1=C(N)OC2=C(C(=O)CCC2)C1c1cccs1 (centres undefined) | -3% | -15 | 7% | 0% | -3%
COc1ccc(-c2cn3c(n2)sc2cc(C(=O)NCC(C)c4ccccc4)ccc23)cc1 (centres undefined) | -9% | · | 5% | -10% | -2%
O=c1[nH]c2ccc(S(=O)(=O)Nc3ccc(Br)cc3)cc2[nH]1 | · | -2 | · | · | -23%
Cc1ccc2cccc(Oc3ncnc4scc(-c5ccc(Cl)cc5)c34)c2n1 | -3% | -5 | 6% | -8% | 14µM*
C(=N\Nc1nc(-c2ccccc2)cs1)/c1cccnc1 | 16µM* | -1 | 12% | 16µM*[quencher] | -10%
Cc1ccc(CNC(=O)CCn2cnc3ccccc3c2=O)cc1 | 8% | · | -2% | 3% | -6%
Cc1cc(=O)[nH]c2c(N=Nc3ccc(O)cc3)c(N)nn12 | 8.9µM* | 2 | 10% | -26% | -19%
CCCN=Cc1sc2ccc(OCC)cc2c1O | ? | 4 | -7% | -19% | -11%

Screening data deposited in PubChem BioAssay by National Center for Advancing Translational Sciences (NCATS).
